# Measured values published in PubChem BioAssay AID1508649 (National Center for Advancing Translational Sciences (NCATS), 2021).
# In all, about 43,000 compounds went through this assay and about 830 (1.9%) were called active. Roughly 30% stayed inconclusive and do not appear here. Only a selection was taken, and actives are over-represented in it overall. Values without a mark were called inactive. The calls were made as follows: active = clear falling dose curves in both reporters; inconclusive = both reporters move, but less clearly or upward; inactive = either reporter flat; the % is the NLuc reporter signal.
# Assay: Cell-based coincidence reporter assay to measure PMP22 gene transcription in S16 Pmp22-F2sN cells - Primary screen
# Settings: S16 Pmp22-F2sN Schwann cells (luciferase reporters placed in the Pmp22 gene), FLuc/NLuc coincidence luminescence, 24 h; series mostly up to 57.5 µM; activity change, negative = inhibition: at the top concentration
# Excerpt: Assay Provider: Jim Inglese Ph.D. National Center for Advancing Translational Science, National Institutes of Health, Rockville, MD CMT is a heterogeneous group of neurological disorders that affect approximately 1 in 2,500 people. In particular, the most common form of CMT, CMT1A is genetically linked to the duplication of the PMP22 gene which leads to Schwann cell overexpression, thus manifesting itself as a typical case of dose-sensitive diseases. To identify small molecule compounds that can mediate the expression of PMP22 we developed a phenotypic assay screening strategy by utilizing genome editing techniques to construct Schwann cell lines containing novel reporter technology to monitor the transcriptional or translational regulation of PMP22. For high sensitivity we use a bioluminescent reporter system embedded in the 3' UTR of the PMP22 gene (S16(c9) Pmp22-F2sN) to identify compounds that inhibit gene expression. […] We can further discriminate the effect of all transcriptionally active molecules on PMP22 translation or stability with an assay that incorporates a short NLuc peptide (HiBiT) at the C-terminus of expressed PMP22 (S16(f8) PMP22-HiBiT) allowing alpha complementation and luminescence detection of membrane-associated PMP22 protein. These assays were screened against the NCATS Sytravon Library Collection. Miniaturization of these assays to 1536-well plate format for quantitative high throughput screening (qHTS) yielded rich data sets immediately from the qHTS assay (S16(c9) Pmp22-F2sN), when compared with data from a cell viability assay (Cell TiterGlo) to identify compounds that decreased the output signals through cellular toxicity to streamline the selection process of actives for subsequent characterization using the HiBiT assay (S16(f8) PMP22-HiBiT).
# Cell-based coincidence reporter assay to measure PMP22 gene transcription in S16 Pmp22-F2sN cells PROTOCOL TABLE (format as described by Inglese J, Shamu CE and Guy RK. 2007) SEQUENCE No. (e.g., 1, 2, 3, etc.); […] (e.g., Cells, Incubation, Reagent, etc.); VALUE and DESCRIPTION. 1. Cells. Add 500-1,000 cells in 4 uL in growth media (DMEM High Glucose, No Phenol Red media + 10% heat-inactivated FBS + 1% Pen/Strep supplemented media) per well into Greiner 1536-well white/solid bottom high base, TC-treated plates. 2. Compounds. Library compounds and controls added at 23nL per well, transferred by Pin Tool. 3. Incubation. Incubate plates at 37C, 5% CO2, 95% RH for 24 h. 4. Reagent. Add 3.5uL Nano-Glo Dual-Luciferase Reporter Assay System reagent 1: Lysis and FLuc reagent per well of Greiner 1536-well plates. 5. Incubation. Incubate plates at room temperature for 10 min., protect from light. 6. Detector. FLuc luminescence measured using CCD-based camera (Viewlux). 7. Reagent. Add 3.5uL Nano-Glo Dual-Luciferase Reporter Assay System reagent 2: Stop&Glo reagent per well of Greiner 1536-well plates. 8. Incubation. Incubate plates at room temperature for 10 min., protect from light. 9. Detector. NLuc luminescence measured using CCD-based camera (Viewlux). NOTES (numbers refer to Sequence numbers above; values are from representative experiments) 6. Luminescence Read #1 (FLuc): Clear filter; Exposure = 10 sec, Gain = High, Speed = Slow, Binning = 2X 9. Luminescence Read #2 (NLuc): Clear filter; Exposure = 1 sec, Gain = High, Speed = Slow, Binning = 2X REFERENCES: 1. Inglese J, Shamu CE and Guy RK, Reporting data from high throughput screening of small molecule libraries, Nature Chemical Biology, 2007, 3(8): 438-441. doi.org/10.1038/nchembio0807-438 2. Yasgar A, Shinn P, Jadhav A, Auld DS, Michael S, Zheng W, Austin CP, Inglese J and Simeonov A, Compound Management for Quantitative High-Throughput Screening. J. Assoc. Lab. Auto., 2008, 13: 79-89. doi: 10.1016/j.jala.2007.12.004
# % is scaled to controls: 0 for no effect and ±100 for the full control effect; potency is read from the fitted curve at half-maximal effect.
SMILES,"activity change, negative = inhibition [%]",Potency
COc1ccc(C(=O)COC(=O)CCCC(=O)Nc2cc(C(F)(F)F)ccc2Cl)cc1,3.27,–
COc1cccc(CNS(=O)(=O)c2cc3c(cc2C)n(C)c(=O)c(=O)n3C)c1,-24.1,–
Cc1ccccc1CNC(=O)Cn1c(C)c2cnn(-c3ccccc3)c(=O)c2c1C,-12.3,–
CCOC(=O)C1CCN(C(=O)CSc2c3c(nc4ccc(Cl)cc24)CCCC3)CC1,–,18.9 µM (active)
Cc1ccc(-c2noc(CSc3nnc(-c4ccc(Cl)cc4)n3C)n2)cc1,-54.7,–
Brc1ccc(-c2noc(-c3ccccc3)n2)o1,-13.7,–
O=C(NCCCN1CCN(c2cccc(Cl)c2)CC1)c1nnc(Cc2ccc(F)cc2Cl)o1,–,18.9 µM (active)
Cc1ccc(NC(=O)Cn2cnc3nc4c(cc3c2=O)CCCC4)cc1Cl,23.1,–
Cc1c(Cl)cccc1NC(=O)N1CCN(C(=O)c2nsc3ccccc23)CC1,6.76,–
CCOC(=O)C1CCN(c2ncnc3c2c(-c2ccccc2)cn3-c2cccc(C)c2)CC1,29.9,–
COc1ccccc1-c1cc2nc(C)c(CCC(=O)O)c(C)n2n1,27.9,–
CCOCCCNC(=O)c1ccc2nc(CCc3ccccc3)oc2c1,0.539,–
COc1ccccc1CNC(=O)C(=O)NCC(c1ccco1)S(=O)(=O)c1ccc(F)cc1 (stereo not drawn),-28.9,–
CCOC(=O)c1ccc(NC(=O)CSc2nc3c([nH]c4ccccc43)c(=O)n2C)cc1,–,14.1 µM (active)
Cc1ccc2nc(COc3cccc(NC(=O)Nc4ccc(C)c(Cl)c4)c3)cc(=O)n2c1,-3.59,–
CCOC(=O)C1CCCN(C(=O)c2ccc3c(c2)sc2nc(-c4ccc(CC)cc4)cn23)C1 (stereo not drawn),-68.5,–
CC(C)(C)c1ccc(C(=O)NCC(c2ccco2)S(=O)(=O)c2ccc(F)cc2)cc1 (stereo not drawn),–,15.8 µM (active)
CCOC(=O)c1c(NC(=O)c2cc(-c3ccc(Cl)cc3)on2)sc2c1CCCC2,-8.48,–
CCn1cc(C(=O)NCc2ccc(C)cc2)c(=O)c2cc(S(=O)(=O)N3CCc4ccccc4C3)ccc21,0.357,–
CCOC(=O)c1[nH]c(C)c(CCC(=O)N2CCN(c3ccccc3)CC2)c1C,-2.38,–
COc1cccc(C(=O)Nc2ccc3nc4n(c(=O)c3c2)CCCCC4)c1,-16.8,–
Cc1ccc2sc(N(Cc3cccnc3)C(=O)C3COc4ccccc4O3)nc2c1C (stereo not drawn),-67.6,–
COc1cc(C(=O)N2CCC(c3ccncc3)CC2)cc(OC)c1OC,-7.79,–
CCCn1c2ccccc2c2cnn(CC(=O)N3CCCC(C(=O)OCC)C3)c(=O)c21 (stereo not drawn),-19.6,–

SMILES,"activity change, negative = inhibition [%]",Potency
CCOC(=O)c1sc(NC(=O)/C=C/c2ccc(C(C)C)cc2)c(C(=O)OCC)c1C,-30.7,–
Cc1ccc(C2C=C(c3ccc(Cl)cc3)Nc3nc(NC(=O)CCC(=O)O)nn32)cc1 (stereo not drawn),-1.58,–
CCc1ccccc1NC(=O)N1CCN(C(=O)c2nsc3ccccc23)CC1,2.47,–
COc1cccc(CNC(=O)C(NS(=O)(=O)c2ccc3nc(C)sc3c2)C(C)C)c1 (stereo not drawn),1.61,–
Cc1ccc(OCCSc2nc3ccc(NC(=O)COc4ccc(C)cc4)cc3s2)cc1,–,8.91 µM (active)
CCC(=O)Nc1ccc(C)cc1-c1nc2ccccc2n(Cc2ccccc2)c1=O,1.15,–
Cc1ccc(C)c(S(=O)(=O)n2nc(C)c(S(=O)(=O)N3CCC(C)CC3)c2C)c1,-0.0168,–
CCN(CCCNC(=O)c1c(C)oc2ncn(CC(C)C)c(=O)c12)Cc1ccccc1,-18.5,–
COCC(C)NS(=O)(=O)c1ccc(N2CCCCS2(=O)=O)cc1 (stereo not drawn),-17.4,–
Cc1cccc(Nc2cc(C)nc(-n3nc(C)cc3C)n2)c1,–,9.15 µM (active)
CCOC(=O)c1oc2ccc(S(=O)(=O)n3nc(-c4ccccc4OC)cc3N)cc2c1C,–,14.4 µM (active)
Cc1cc(N2CCN(c3cccc(C(F)(F)F)c3)CC2)n2nc(-c3ccccc3)nc2n1,4.74,–
COc1ccccc1CNC(=O)Cn1nc(C)c2nn(-c3ccc(Cl)cc3)c(C)c2c1=O,-3.87,–
CCCS(=O)(=O)c1ncc(Cl)c(C(=O)Nc2scc(-c3ccccc3)c2C(=O)OCC)n1,–,5.97 µM (active)
Cc1ccc2ncc(C(=O)Nc3ccc(OC(F)(F)F)cc3)c(=O)n2c1,-9.44,–
Cc1cccc(Nc2nc(C)nc(N)c2S(=O)(=O)c2ccccc2)c1,-24.8,–
Cc1ccccc1CNC(=O)C(=O)NCC(c1cccs1)S(=O)(=O)c1cccs1 (stereo not drawn),-27.5,–
CCn1c(C(=O)Nc2cc(Cl)ccc2C)cc2sc(Cl)cc21,-32.4,–
CCOc1ccc(N(CC)C(=O)c2noc3c2COc2ccc(C)cc2-3)cc1,-28.9,–
COc1ccc(OC)c(NC(=O)C2CCN(S(=O)(=O)c3ccc(C)cc3)CC2)c1,2.94,–
CCCn1c2ccccc2c2cnn(CC(=O)NCC3CCN(Cc4ccc(C)cc4)CC3)c(=O)c21,–,18.9 µM (active)
Cc1ccc(NC(=O)C2CCCN2S(=O)(=O)c2cccc3cccnc23)c(C)c1 (stereo not drawn),-8.58,–
COC(=O)c1c(NC(=O)CCCOc2ccccc2)sc2c1CCC(C)C2 (stereo not drawn),7.02,–
CCCN(CCC)CCCNC(=O)Cn1ncc2c3ccccc3n(Cc3ccccc3)c2c1=O,-19.1,–
